Assays:
Assay in all cases: log2 ratio of Biotin-Ahx-Ub-VS probe labelling (fragment/DMSO); higher = less target engagement (more negative = stronger competition), active = hit call of the paper (q ≤ 0.05, log2 ratio ≤ -1)
Details in all cases: compound concentration: 200 uM; treatment time: 3 h
USP42 = target: T1, USP42 (UniProt Q9H9J4)
T1 sequence (whole entry): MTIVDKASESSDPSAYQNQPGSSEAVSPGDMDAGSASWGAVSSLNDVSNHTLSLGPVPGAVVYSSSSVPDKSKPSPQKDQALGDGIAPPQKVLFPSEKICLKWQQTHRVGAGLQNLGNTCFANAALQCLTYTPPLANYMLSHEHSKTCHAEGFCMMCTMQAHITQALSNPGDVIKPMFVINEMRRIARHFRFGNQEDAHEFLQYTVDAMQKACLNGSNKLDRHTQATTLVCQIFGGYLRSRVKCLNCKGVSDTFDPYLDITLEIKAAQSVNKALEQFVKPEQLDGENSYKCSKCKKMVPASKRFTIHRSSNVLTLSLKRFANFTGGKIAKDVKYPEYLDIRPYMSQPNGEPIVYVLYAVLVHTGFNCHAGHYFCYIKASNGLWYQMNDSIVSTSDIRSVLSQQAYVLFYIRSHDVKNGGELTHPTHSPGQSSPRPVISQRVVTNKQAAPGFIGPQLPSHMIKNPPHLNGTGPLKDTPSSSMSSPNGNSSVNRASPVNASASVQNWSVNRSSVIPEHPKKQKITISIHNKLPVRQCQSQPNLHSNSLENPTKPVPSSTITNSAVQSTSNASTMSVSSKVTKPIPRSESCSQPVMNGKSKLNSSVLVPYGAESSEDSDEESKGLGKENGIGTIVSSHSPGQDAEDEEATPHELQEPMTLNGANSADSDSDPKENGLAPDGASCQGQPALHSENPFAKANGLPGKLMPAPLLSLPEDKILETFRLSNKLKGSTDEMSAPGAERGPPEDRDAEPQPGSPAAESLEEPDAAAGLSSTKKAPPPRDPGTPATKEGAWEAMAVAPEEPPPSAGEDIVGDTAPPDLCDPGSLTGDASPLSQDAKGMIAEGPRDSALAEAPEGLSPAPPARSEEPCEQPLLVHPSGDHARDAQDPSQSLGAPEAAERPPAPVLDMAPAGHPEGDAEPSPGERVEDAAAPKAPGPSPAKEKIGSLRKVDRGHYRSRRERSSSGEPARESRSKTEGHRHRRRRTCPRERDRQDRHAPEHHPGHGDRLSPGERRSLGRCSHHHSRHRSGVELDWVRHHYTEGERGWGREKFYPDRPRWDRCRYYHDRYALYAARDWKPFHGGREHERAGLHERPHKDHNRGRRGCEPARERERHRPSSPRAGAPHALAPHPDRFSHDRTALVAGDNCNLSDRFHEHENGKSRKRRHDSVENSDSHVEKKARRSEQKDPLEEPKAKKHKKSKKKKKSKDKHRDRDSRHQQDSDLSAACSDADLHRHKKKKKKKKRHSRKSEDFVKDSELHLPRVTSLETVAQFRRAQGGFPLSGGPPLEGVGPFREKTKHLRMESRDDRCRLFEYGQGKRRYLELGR
Procedure, shortened: (§1)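 Each value is an average log2 ratio of fragment to vehicle, tested by unpaired t-test. The underlying Spectronaut label-free quantities were global-median-normalised, and only proteins with ≥2 unique peptides were included. Triplicate HEK293T lysate samples (495 µg) were exposed to fragment at 200 µM or vehicle for 3 h, then to Biotin-Ahx-Ub-VS at 0.5 µM final for 1 h, before NeutrAvidin enrichment of labelled DUBs, LysC and trypsin digestion, and diaPASEF LC-MS/MS.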

USP46 = USP46 (UniProt P62068)
USP46, sequence (P62068 whole entry): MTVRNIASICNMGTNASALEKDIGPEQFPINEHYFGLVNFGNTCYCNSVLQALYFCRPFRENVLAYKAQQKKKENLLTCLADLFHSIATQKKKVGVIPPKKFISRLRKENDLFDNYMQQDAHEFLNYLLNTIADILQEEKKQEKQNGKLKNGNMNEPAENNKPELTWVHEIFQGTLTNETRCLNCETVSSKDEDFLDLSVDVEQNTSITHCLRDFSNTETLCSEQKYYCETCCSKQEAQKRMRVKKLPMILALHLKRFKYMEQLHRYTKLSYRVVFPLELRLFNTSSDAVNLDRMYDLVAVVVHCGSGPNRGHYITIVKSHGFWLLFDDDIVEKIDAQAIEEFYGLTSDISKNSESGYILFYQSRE
Procedure, shortened: as §1

USP47 = target: T2, USP47 (UniProt Q96K76)
T2 sequence (whole entry): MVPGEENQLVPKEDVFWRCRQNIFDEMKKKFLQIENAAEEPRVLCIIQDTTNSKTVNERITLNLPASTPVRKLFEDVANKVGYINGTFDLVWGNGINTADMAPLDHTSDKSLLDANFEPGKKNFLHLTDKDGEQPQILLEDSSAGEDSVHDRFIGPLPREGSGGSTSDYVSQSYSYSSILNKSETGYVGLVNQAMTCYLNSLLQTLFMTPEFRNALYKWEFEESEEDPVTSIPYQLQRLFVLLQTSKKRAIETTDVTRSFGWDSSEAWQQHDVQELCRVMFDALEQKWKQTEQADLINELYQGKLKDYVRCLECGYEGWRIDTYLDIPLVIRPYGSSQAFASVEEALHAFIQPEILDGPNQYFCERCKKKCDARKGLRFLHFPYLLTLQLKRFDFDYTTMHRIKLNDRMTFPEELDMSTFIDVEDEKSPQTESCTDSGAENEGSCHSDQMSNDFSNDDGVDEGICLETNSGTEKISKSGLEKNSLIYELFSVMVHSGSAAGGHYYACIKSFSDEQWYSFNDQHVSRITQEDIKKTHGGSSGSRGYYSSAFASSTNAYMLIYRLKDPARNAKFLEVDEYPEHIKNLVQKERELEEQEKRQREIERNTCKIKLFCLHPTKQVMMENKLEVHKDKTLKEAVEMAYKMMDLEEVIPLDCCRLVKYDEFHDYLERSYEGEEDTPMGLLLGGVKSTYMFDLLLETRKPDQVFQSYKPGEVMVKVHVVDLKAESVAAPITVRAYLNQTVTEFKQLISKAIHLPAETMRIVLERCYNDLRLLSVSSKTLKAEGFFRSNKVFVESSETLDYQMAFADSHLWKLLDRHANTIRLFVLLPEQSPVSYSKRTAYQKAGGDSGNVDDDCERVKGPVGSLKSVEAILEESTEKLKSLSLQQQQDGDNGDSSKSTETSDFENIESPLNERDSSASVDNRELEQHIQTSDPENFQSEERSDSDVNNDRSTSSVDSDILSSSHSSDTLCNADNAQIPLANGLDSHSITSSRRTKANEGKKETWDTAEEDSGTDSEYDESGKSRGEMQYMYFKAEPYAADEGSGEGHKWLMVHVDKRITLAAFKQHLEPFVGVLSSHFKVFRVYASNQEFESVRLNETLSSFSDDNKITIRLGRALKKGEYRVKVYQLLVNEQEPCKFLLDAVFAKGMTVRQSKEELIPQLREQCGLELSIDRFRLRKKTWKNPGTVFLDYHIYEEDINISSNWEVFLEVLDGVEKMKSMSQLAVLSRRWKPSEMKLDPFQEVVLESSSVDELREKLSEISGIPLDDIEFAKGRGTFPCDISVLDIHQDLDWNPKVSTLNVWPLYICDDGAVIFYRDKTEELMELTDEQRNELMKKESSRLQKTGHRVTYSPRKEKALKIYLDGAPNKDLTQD
Procedure, shortened: as §1

USP48 = target: T3, USP48 (UniProt Q86UV5)
T3 sequence (whole entry): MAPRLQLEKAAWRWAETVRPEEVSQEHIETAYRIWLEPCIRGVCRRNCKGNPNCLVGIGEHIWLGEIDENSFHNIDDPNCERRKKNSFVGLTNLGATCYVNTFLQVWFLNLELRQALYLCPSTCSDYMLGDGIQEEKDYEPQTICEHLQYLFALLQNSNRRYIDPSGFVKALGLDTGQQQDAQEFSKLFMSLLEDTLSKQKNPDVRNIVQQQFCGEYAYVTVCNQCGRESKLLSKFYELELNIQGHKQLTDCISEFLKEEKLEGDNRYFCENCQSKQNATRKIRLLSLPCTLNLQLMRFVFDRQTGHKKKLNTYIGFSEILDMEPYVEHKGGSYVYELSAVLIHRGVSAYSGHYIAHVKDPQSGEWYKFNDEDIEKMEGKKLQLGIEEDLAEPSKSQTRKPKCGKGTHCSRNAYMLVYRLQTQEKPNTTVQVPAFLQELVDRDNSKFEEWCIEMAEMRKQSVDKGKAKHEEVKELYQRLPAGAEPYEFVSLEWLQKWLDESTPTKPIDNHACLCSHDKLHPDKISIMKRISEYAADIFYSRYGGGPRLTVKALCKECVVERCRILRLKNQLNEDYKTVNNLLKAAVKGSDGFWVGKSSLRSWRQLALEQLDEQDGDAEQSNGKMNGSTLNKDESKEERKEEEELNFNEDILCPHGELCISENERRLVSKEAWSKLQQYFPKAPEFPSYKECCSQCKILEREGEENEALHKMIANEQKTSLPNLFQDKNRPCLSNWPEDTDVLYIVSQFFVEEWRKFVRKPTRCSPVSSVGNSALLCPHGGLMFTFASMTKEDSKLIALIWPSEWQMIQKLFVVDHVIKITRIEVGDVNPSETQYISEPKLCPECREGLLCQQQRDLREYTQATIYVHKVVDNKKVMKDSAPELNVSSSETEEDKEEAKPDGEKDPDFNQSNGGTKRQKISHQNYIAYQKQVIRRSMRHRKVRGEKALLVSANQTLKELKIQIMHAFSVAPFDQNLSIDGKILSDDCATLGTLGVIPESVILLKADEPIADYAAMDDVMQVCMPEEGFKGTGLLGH
Procedure, shortened: as §1

USP5 = target: T4, USP5 (UniProt P45974)
T4 sequence (whole entry): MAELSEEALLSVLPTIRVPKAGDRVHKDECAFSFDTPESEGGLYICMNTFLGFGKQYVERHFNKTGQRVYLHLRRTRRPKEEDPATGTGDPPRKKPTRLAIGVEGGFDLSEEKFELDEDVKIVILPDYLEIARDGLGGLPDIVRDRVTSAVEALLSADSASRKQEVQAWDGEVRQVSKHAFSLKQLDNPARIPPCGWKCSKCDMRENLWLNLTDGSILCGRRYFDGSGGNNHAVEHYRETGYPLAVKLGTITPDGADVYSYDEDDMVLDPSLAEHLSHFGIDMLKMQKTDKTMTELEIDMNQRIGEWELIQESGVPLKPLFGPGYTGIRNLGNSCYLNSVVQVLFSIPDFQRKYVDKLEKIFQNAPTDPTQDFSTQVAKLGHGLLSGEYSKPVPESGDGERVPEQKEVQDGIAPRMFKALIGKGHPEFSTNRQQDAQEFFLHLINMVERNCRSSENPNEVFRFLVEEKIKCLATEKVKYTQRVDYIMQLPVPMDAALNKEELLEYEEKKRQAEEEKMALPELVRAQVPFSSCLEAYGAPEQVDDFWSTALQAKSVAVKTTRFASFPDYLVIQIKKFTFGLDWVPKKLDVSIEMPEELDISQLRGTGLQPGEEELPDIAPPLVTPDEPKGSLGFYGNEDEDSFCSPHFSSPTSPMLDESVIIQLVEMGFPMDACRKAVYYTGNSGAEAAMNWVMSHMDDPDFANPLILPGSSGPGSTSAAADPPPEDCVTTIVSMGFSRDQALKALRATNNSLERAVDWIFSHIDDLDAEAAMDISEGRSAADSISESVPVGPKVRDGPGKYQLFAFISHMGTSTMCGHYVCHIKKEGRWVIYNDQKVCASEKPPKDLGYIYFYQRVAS
Procedure, shortened: as §1

USP54 = USP54 (UniProt Q70EL1)
Procedure, shortened: as §1

USP7 = USP7 (UniProt Q93009)
USP7, sequence (Q93009 whole entry, looked up): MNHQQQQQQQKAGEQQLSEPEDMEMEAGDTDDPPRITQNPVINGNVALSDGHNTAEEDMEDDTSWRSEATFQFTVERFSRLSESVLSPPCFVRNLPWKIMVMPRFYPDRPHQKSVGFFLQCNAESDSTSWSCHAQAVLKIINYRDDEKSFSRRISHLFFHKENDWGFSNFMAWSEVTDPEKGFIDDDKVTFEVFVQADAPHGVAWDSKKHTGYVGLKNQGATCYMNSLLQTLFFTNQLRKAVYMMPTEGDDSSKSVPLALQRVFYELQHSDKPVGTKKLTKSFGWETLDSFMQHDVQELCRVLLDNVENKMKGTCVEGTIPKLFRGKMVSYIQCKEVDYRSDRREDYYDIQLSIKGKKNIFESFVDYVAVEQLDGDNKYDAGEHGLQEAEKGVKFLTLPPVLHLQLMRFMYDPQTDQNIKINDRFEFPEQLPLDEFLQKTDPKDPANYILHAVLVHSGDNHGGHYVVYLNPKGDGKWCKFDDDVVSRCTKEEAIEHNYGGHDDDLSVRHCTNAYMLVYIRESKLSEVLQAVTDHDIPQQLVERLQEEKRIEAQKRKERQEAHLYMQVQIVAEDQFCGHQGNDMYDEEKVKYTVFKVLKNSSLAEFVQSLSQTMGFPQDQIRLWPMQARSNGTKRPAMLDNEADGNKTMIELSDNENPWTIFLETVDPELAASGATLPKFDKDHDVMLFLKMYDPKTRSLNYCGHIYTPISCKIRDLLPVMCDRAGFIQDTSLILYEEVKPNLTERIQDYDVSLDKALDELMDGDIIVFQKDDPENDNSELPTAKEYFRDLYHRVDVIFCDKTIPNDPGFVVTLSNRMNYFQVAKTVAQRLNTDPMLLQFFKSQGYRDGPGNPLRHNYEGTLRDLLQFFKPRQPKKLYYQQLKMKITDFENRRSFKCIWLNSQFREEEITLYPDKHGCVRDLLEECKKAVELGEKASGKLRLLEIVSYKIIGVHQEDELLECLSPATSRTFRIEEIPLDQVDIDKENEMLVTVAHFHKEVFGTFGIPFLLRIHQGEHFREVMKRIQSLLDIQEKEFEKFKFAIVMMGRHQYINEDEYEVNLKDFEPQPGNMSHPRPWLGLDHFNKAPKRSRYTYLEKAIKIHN
Procedure, shortened: as §1

USP8 = target: T5, USP8 (UniProt P40818)
T5 sequence (whole entry): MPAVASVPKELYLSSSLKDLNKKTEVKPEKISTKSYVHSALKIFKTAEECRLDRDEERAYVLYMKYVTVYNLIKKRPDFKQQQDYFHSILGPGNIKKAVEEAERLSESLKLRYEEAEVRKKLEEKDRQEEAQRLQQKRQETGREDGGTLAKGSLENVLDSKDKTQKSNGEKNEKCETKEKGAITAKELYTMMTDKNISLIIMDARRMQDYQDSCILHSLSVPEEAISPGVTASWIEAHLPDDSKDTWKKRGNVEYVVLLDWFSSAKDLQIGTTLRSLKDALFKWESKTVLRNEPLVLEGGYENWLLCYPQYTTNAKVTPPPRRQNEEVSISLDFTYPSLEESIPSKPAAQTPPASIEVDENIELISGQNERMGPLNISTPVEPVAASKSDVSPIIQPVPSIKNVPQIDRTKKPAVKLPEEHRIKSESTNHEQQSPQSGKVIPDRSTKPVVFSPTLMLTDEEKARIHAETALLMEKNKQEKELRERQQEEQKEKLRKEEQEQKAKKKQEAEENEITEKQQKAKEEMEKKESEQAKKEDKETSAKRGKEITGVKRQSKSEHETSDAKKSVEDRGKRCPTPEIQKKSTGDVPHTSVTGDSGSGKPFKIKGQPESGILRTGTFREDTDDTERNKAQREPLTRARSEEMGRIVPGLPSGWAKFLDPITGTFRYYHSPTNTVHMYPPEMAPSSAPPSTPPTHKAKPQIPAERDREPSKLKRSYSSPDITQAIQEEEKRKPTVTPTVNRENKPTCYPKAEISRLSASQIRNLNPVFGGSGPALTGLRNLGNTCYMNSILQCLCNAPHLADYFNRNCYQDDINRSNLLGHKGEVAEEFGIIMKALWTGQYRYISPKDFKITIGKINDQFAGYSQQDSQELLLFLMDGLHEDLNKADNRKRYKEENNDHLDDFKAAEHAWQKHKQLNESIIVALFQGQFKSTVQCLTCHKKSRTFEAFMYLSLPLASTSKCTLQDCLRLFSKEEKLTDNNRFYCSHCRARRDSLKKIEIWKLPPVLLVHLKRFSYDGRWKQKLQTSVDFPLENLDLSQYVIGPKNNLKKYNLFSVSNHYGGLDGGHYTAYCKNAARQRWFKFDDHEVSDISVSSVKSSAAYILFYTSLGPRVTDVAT
Procedure, shortened: as §1

USP9X = USP9X (UniProt Q93008)
USP9X, sequence (Q93008 whole entry): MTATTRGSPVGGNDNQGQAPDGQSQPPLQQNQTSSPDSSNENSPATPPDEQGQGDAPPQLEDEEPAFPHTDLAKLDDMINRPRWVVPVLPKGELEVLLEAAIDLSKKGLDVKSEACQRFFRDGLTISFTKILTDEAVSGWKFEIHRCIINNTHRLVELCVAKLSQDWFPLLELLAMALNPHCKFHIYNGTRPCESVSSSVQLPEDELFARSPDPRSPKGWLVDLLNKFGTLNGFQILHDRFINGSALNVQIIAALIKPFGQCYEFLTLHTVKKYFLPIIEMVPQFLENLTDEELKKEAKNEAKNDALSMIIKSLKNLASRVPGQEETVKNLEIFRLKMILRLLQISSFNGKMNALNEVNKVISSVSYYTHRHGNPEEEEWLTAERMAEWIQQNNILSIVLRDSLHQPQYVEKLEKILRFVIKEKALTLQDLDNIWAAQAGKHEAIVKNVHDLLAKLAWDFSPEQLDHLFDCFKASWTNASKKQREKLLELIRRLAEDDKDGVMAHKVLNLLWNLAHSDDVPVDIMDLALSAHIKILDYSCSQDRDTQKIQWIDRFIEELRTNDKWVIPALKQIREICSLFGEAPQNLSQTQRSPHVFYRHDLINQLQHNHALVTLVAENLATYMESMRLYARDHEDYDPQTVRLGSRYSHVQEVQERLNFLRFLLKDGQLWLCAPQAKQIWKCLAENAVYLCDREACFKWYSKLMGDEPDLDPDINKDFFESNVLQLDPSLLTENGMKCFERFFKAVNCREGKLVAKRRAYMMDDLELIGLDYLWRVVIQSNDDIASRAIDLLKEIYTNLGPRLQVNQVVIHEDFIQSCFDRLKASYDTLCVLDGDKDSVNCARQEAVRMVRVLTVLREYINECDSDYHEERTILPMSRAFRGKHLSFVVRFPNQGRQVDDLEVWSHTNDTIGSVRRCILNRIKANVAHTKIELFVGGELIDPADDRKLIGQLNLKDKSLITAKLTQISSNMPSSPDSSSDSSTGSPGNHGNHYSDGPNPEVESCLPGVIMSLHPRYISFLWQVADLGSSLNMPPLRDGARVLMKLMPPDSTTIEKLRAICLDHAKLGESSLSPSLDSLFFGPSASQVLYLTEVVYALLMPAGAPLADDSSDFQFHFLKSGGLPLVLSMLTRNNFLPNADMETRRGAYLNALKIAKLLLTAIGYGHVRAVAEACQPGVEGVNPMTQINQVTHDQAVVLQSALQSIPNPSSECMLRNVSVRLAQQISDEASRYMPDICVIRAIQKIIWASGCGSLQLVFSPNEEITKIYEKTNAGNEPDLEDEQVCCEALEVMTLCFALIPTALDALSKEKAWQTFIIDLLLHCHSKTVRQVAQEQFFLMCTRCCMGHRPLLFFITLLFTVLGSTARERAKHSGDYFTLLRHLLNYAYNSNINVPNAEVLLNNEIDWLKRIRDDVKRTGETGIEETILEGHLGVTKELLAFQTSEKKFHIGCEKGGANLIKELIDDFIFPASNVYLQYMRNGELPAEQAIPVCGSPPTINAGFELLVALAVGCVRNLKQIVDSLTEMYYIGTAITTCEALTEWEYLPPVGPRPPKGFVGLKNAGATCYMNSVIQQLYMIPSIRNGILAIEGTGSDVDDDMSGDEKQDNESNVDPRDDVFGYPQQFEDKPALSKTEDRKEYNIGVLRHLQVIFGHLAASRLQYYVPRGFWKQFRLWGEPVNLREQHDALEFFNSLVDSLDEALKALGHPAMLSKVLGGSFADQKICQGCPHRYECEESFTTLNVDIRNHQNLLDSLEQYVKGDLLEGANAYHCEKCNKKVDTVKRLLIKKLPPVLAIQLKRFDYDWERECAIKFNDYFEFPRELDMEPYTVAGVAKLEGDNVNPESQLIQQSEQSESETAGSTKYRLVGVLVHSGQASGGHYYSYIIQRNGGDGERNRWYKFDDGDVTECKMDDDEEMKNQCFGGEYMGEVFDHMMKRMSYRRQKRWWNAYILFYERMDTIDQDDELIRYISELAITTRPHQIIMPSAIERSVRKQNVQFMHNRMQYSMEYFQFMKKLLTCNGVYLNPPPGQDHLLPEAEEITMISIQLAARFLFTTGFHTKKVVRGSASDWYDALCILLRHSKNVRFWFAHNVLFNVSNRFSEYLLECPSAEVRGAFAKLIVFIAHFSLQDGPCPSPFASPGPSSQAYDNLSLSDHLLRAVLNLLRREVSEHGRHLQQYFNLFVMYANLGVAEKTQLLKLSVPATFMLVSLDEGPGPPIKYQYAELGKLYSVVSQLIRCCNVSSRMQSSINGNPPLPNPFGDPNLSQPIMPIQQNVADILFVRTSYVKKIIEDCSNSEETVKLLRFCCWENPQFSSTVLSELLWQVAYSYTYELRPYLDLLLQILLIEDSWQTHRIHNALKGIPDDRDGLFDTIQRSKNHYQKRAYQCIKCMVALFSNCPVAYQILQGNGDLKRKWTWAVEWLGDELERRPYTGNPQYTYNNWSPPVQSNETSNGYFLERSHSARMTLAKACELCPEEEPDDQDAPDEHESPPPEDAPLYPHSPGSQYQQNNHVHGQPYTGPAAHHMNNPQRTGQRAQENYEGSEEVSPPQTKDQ
Procedure, shortened: as §1

UniProt O00487 = target: UniProt O00487
UniProt O00487, sequence (O00487 whole entry): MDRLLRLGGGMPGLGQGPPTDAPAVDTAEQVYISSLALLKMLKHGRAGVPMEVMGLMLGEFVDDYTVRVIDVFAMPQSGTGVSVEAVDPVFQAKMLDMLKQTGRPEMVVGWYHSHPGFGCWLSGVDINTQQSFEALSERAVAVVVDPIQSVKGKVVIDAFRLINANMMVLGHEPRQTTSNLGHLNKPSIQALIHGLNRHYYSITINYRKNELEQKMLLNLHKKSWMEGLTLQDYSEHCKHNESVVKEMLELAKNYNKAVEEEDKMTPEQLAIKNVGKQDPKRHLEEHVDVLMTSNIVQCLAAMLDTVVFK
Procedure, shortened: as §1

Measured: log2 ratio of Biotin-Ahx-Ub-VS probe labelling

Cl.O=C(CCl)N1CCc2ncncc2C1
inactive: USP42 0.0472 | USP46 -0.292 | USP47 -0.409 | USP48 -0.0378 | USP5 -0.0354 | USP54 0.253 | USP7 -0.411 | USP8 -0.218 | USP9X -0.425 | UniProt O00487 -0.0759

Source: the supplement of paper PMC11732987, “Enantioselective OTUD7B fragment discovery through chemoproteomics screening and high-throughput optimisation” (Communications Chemistry, 2025)
